Inconclusive results are not listed. Active and inactive are the calls of the source. The call rests on the fitted dose curve; in most records, active means well fitted curve in the direction sought with a large enough effect; inconclusive means small, poorly fitted or top-dose-only effect, or another doubt; inactive means no such curve, though single readings can be large; an effect the other way counts as inactive or inconclusive.
Tests used:
[1] = Quantitative High-Throughput drug screen in 47 multiple myeloma cell lines against the NCATS MIPE library collection: FR4_PLB cell viability assay (AID 1918924; further: nearly all actives have a fitted effect of over 35% in size; further: potency means the concentration at half of the fitted maximal effect)
Summary of the method: (§1)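 Myeloma cell lines, 500 cells per well, exposed to MIPE 4.0 library compounds for 48 h at 37C, 5% CO2. Viability from ATP by CellTiter-Glo luminescence; normalised to DMSO (100%) and media-only (0%) wells.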

[2] = Quantitative High-Throughput drug screen in 47 multiple myeloma cell lines against the NCATS MIPE library collection: Delta47_JCRB cell viability assay (AID 1918925; further: nearly all actives have a fitted effect of over 45% in size; further: potency means the concentration at half of the fitted maximal effect)
Summary of the method: as §1

[3] = Quantitative High-Throughput drug screen in 47 multiple myeloma cell lines against the NCATS MIPE library collection: EJM_DSMZ cell viability assay (AID 1918926; further: nearly all actives have a fitted effect of over 30% in size; further: potency means the concentration at half of the fitted maximal effect)
Summary of the method: as §1

[4] = Quantitative High-Throughput drug screen in 47 multiple myeloma cell lines against the NCATS MIPE library collection: AMO1_DSMZ cell viability assay (AID 1918927; further: nearly all actives have a fitted effect of over 30% in size; further: potency means the concentration at half of the fitted maximal effect)
Summary of the method: as §1

[5] = Quantitative High-Throughput drug screen in 47 multiple myeloma cell lines against the NCATS MIPE library collection: ARP1_JJKsccF8 cell viability assay (AID 1918928; further: nearly all actives have a fitted effect of over 40% in size; further: potency means the concentration at half of the fitted maximal effect)
Summary of the method: (§2)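 Here, 48 h treatment with MIPE 4.0 agents at 37 °C preceded an ATP luminescence read. Plating density was 500 cells per well.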

[6] = Quantitative High-Throughput drug screen in 47 multiple myeloma cell lines against the NCATS MIPE library collection: ARD_JJKsccE7 cell viability assay (AID 1918929; further: potency means the concentration at half of the fitted maximal effect)
Summary of the method: as §1

[7] = Quantitative High-Throughput drug screen in 47 multiple myeloma cell lines against the NCATS MIPE library collection: Karpas620_DSMZ cell viability assay (AID 1918959); further: nearly all actives have a fitted effect of over 30% in size; further: potency means the concentration at half of the fitted maximal effect
Summary of the method: as §1

[8] = Quantitative High-Throughput drug screen in 47 multiple myeloma cell lines against the NCATS MIPE library collection: KMM1_JCRB cell viability assay (AID 1918960); further: nearly all actives have a fitted effect of over 30% in size; further: potency means the concentration at half of the fitted maximal effect;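 on viability (% of DMSO): 100% = DMSO-treated cells and 0% = medium-only wells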
Summary of the method: as §2

[9] = Quantitative High-Throughput drug screen in 47 multiple myeloma cell lines against the NCATS MIPE library collection: Karpas417_ECACC cell viability assay (AID 1918961); conditions: Karpas417 myeloma viability, CellTiter-Glo ATP luminescence, 48 h; viability (% of DMSO): at 45.8 µM (top of the series); further: potency means the concentration at half of the fitted maximal effect
Summary of the method: as §1

[10] = Quantitative High-Throughput drug screen in 47 multiple myeloma cell lines against the NCATS MIPE library collection: JIM3_ECACC cell viability assay (AID 1918963; further: nearly all actives have a fitted effect of over 35% in size; further: potency means the concentration at half of the fitted maximal effect)
Summary of the method: as §1

[11] = Quantitative High-Throughput drug screen in 47 multiple myeloma cell lines against the NCATS MIPE library collection: JIM1_ECACC cell viability assay (AID 1918964; further: potency means the concentration at half of the fitted maximal effect)
Summary of the method: as §1

[12] = Quantitative High-Throughput drug screen in 47 multiple myeloma cell lines against the NCATS MIPE library collection: INA6_PLB cell viability assay (AID 1918965; further: nearly all actives have a fitted effect of over 55% in size; further: potency means the concentration at half of the fitted maximal effect)
Summary of the method: as §1

[13] = Quantitative High-Throughput drug screen in 47 multiple myeloma cell lines against the NCATS MIPE library collection: JJN3_DSMZ cell viability assay (AID 1918966; further: nearly all actives have a fitted effect of over 50% in size; further: potency means the concentration at half of the fitted maximal effect)
Summary of the method: as §1

[14] = Quantitative High-Throughput drug screen in 47 multiple myeloma cell lines against the NCATS MIPE library collection: H1112_PLB cell viability assay (AID 1918967; further: nearly all actives have a fitted effect of over 30% in size; further: potency means the concentration at half of the fitted maximal effect)
Summary of the method: as §1

[15] = Quantitative High-Throughput drug screen in 47 multiple myeloma cell lines against the NCATS MIPE library collection: Karpas25_ECACC cell viability assay (AID 1918968; further: nearly all actives have a fitted effect of over 35% in size; further: potency means the concentration at half of the fitted maximal effect)
Summary of the method: as §1

[16] = Quantitative High-Throughput drug screen in 47 multiple myeloma cell lines against the NCATS MIPE library collection: KMS27_JCRB cell viability assay (AID 1918970); further: nearly all actives have a fitted effect of over 30% in size; further: potency means the concentration at half of the fitted maximal effect
Summary of the method: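 Luminescent ATP read-out (CellTiter-Glo, 5 min at room temperature) after 48 h compound exposure of 500 KMS27_JCRB cells per well; DMSO wells define full viability and media-only wells zero.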

[17] = Quantitative High-Throughput drug screen in 47 multiple myeloma cell lines against the NCATS MIPE library collection: KMS12BM_JCRB cell viability assay (AID 1918971); further: nearly all actives have a fitted effect of over 35% in size; further: potency means the concentration at half of the fitted maximal effect
Summary of the method: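 Inhibition of cell viability is measured here. Each line was plated at 500 cells per well, treated with MIPE 4.0 drugs, kept 48 hours at 37C, then assayed for ATP content by CellTiter-Glo luminescence.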

[18] = Quantitative High-Throughput drug screen in 47 multiple myeloma cell lines against the NCATS MIPE library collection: KMS12PE_JCRB cell viability assay (AID 1918972); further: nearly all actives have a fitted effect of over 30% in size; further: potency means the concentration at half of the fitted maximal effect
Summary of the method: as §1

[19] = Primary redox qHTS assay for identification of artifact compounds. (AID 1845223)
Summary of the method: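 Amplex Red (25 uM) and HRP (250 mU/mL) in HBSS, with compounds for 15 min, then 250 uM DTT for 30 min, room temperature, dark. Fluorescence 525/598 nm read; normalized to DMSO and 10 uM DA3003; Hill fit.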

O=C1c2c(O)ccc(O)c2C(=O)c2c(NCCNCCO)ccc(NCCNCCO)c21
active: Potency [1] 1.66 µM | Potency [2] 0.132 µM | Potency [3] 0.833 µM | Potency [4] 0.935 µM | Potency [5] 0.469 µM | Potency [6] 20.9 µM | Potency [7] 5.26 µM | Potency [8] 4.18 µM | Potency [9] 16.6 µM | Potency [10] 1.87 µM | Potency [11] 1.66 µM | Potency [12] 0.0526 µM | Potency [13] 4.18 µM | Potency [14] 0.332 µM | Potency [15] 0.296 µM | Potency [16] 0.59 µM | Potency [17] 1.05 µM | Potency [18] 2.96 µM

CN1CCC(=C2c3ccccc3CC(=O)c3sccc32)CC1
inactive: Potency [1] | Potency [5] | Potency [6] | Potency [9] | Potency [18]
active: Potency [2] 8.33 µM | Potency [3] 20.9 µM | Potency [12] 8.33 µM | Potency [14] 6.62 µM | Potency [15] 7.43 µM

CNCCCC12CCC(c3ccccc31)c1ccccc12
inactive: outcome [19]
active: Potency [1] 20.9 µM | Potency [2] 18.7 µM | Potency [5] 20.9 µM | Potency [7] 26.4 µM | Potency [8] 20.9 µM | Potency [10] 20.9 µM | Potency [12] 16.6 µM | Potency [13] 20.9 µM | Potency [14] 26.4 µM | Potency [15] 23.5 µM | Potency [16] 20.9 µM | Potency [17] 23.5 µM | Potency [18] 10.5 µM

CN1C2CCC1CC(OC(=O)C(CO)c1ccccc1)C2 (configuration not stated)
inactive: Potency [1] | Potency [2] | Potency [3] | Potency [5] | Potency [6] | Potency [7] | Potency [8] | Potency [10] | Potency [11] | Potency [12] | Potency [13] | Potency [14] | Potency [16] | Potency [17] | Potency [18]

CC1COc2c(N3CCN(C)CC3)c(F)cc3c(=O)c(C(=O)O)cn1c23 (configuration not stated)
inactive: Potency [1] | Potency [2] | Potency [3] | Potency [5] | Potency [6] | Potency [7] | Potency [10] | Potency [11] | Potency [13] | Potency [14] | Potency [15] | Potency [17]
active: Potency [16] 18.7 µM

CC(=O)OCC(CCn1cnc2cnc(N)nc21)COC(C)=O
inactive: Potency [1] | Potency [2] | Potency [3] | Potency [5] | Potency [6] | Potency [7] | Potency [10] | Potency [11] | Potency [12] | Potency [14] | Potency [15] | Potency [17] | Potency [18]

CC(C)C(=O)Nc1ccc([N+](=O)[O-])c(C(F)(F)F)c1
active: Potency [2] 3.32 µM | Potency [3] 1.48 µM | Potency [6] 18.7 µM | Potency [7] 1.05 µM | Potency [8] 18.7 µM | Potency [10] 8.33 µM | Potency [11] 13.2 µM | Potency [12] 6.62 µM | Potency [14] 3.32 µM | Potency [15] 3.32 µM | Potency [16] 0.935 µM | Potency [18] 13.2 µM
inactive: Potency [1] | Potency [5] | Potency [17]

CN(C)c1nc(N(C)C)nc(N(C)C)n1
inactive: Potency [1] | Potency [2] | Potency [3] | Potency [6] | Potency [8] | Potency [9] | Potency [10] | Potency [14] | Potency [15] | Potency [16] | Potency [17] | Potency [18]

CCC1(C)CC(=O)NC1=O (configuration not stated)
inactive: Potency [2] | Potency [3] | Potency [4] | Potency [5] | Potency [7] | Potency [8] | Potency [10] | Potency [12] | Potency [14] | Potency [15] | Potency [16] | Potency [18]
active: Potency [6] 0.0037 µM | Potency [17] 1.18 µM

Cc1cn([C@H]2C[C@H](N=[N+]=[N-])[C@@H](CO)O2)c(=O)[nH]c1=O
inactive: Potency [1] | Potency [4] | Potency [5] | Potency [6] | Potency [7] | Potency [8] | Potency [11] | Potency [17]
active: Potency [3] 7.43 µM | viability (% of DMSO) [9] 84.8% | Potency [10] 26.4 µM | Potency [13] 5.26 µM | Potency [14] 23.5 µM | Potency [15] 26.4 µM | Potency [16] 5.26 µM

O=C(c1ccc(OCCN2CCCCC2)cc1)c1c(-c2ccc(O)cc2)sc2cc(O)ccc12
active: Potency [1] 26.4 µM | Potency [2] 23.5 µM | Potency [6] 26.4 µM | Potency [7] 26.4 µM | Potency [8] 20.9 µM | Potency [9] 18.7 µM | Potency [11] 37.2 µM | Potency [12] 18.7 µM | Potency [13] 20.9 µM | Potency [16] 20.9 µM | Potency [18] 23.5 µM

CCCNCC(O)COc1ccccc1C(=O)CCc1ccccc1 (configuration not stated)
inactive: Potency [1] | Potency [5] | Potency [10] | Potency [13] | Potency [14] | Potency [17]
active: Potency [15] 16.6 µM

Clc1ccc2nsnc2c1NC1=NCCN1
inactive: Potency [1] | Potency [3] | Potency [8] | Potency [10] | Potency [12] | Potency [14] | Potency [15] | Potency [16]

OCCN1CCN(CCCN2c3ccccc3Sc3ccc(C(F)(F)F)cc32)CC1
active: Potency [1] 23.5 µM | Potency [2] 18.7 µM | Potency [5] 18.7 µM | Potency [7] 18.7 µM | Potency [8] 20.9 µM | Potency [10] 26.4 µM | Potency [11] 16.6 µM | Potency [12] 16.6 µM | Potency [14] 23.5 µM | Potency [15] 2.96 µM | Potency [18] 9.35 µM

CC(C)(C)C(=O)Oc1ccc(S(=O)(=O)Nc2ccccc2C(=O)NCC(=O)O)cc1
inactive: Potency [1] | Potency [4] | Potency [5] | Potency [6] | Potency [7] | Potency [10] | Potency [11] | Potency [16] | Potency [17] | Potency [18]
active: Potency [14] 18.7 µM

— PubChem BioAssay (NCATS)
